# Where “and” joins values, the source holds several entries; their conditions need not be identical. Equal entries are not always repeated.
# How the values were obtained:
# [1] = molecular target: T1, Tyrosine-protein kinase receptor TYRO3 (Homo sapiens) (UniProt Q06418); conditions: at 1 µM
# T1 sequence (whole entry): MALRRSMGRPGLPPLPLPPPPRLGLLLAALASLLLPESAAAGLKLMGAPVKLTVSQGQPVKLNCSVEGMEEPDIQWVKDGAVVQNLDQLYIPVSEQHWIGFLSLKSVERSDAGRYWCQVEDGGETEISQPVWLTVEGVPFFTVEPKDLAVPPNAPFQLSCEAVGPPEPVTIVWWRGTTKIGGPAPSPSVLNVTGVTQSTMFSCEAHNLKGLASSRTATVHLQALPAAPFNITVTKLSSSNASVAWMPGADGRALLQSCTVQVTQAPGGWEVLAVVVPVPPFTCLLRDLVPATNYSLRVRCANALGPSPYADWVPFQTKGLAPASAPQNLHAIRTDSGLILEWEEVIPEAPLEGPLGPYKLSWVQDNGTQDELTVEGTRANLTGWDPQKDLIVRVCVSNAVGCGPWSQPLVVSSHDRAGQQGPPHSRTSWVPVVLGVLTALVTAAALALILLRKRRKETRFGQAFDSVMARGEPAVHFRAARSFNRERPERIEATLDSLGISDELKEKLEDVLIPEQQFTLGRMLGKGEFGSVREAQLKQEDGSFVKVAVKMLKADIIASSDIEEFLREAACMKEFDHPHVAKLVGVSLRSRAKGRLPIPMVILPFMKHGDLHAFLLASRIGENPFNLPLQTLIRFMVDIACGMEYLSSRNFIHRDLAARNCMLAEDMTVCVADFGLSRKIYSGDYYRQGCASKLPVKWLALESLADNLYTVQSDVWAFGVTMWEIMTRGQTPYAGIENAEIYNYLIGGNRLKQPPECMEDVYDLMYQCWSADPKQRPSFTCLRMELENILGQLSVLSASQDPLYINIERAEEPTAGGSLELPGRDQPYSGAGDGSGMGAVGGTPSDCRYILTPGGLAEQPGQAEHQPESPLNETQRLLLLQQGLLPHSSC
# [2] = molecular target: Tyrosine-protein kinase Yes (Homo sapiens) (UniProt P07947); conditions: at 0.1 µM
# [3] = molecular target: Tyrosine-protein kinase Yes (Homo sapiens) (UniProt P07947); conditions: at 1 µM
# [4] = molecular target: T2, Tyrosine-protein kinase ZAP-70 (Homo sapiens) (UniProt P43403); conditions: at 0.1 µM
# T2 sequence (whole entry): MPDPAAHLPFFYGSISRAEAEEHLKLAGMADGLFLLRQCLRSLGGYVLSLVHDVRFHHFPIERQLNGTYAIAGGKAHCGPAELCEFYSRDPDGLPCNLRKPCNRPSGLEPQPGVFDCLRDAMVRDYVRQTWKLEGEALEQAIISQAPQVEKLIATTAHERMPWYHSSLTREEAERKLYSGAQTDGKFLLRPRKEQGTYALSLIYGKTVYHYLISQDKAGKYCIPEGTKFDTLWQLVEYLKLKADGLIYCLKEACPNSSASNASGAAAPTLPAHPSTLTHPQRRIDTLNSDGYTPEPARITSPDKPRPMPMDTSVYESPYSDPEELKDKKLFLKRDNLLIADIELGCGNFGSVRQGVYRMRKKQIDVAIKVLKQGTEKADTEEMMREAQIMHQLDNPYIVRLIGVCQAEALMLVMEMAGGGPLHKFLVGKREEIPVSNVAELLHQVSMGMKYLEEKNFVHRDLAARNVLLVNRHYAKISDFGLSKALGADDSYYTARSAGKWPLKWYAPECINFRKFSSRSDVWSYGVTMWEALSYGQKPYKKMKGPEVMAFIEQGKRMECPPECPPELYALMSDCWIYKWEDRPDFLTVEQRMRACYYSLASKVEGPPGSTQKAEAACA
# [5] = molecular target: T2, Tyrosine-protein kinase ZAP-70 (Homo sapiens); conditions: at 1 µM
# [6] = molecular target: Serine/threonine-protein kinase B-raf (Homo sapiens) (UniProt P15056); conditions: at 0.1 µM
# [7] = molecular target: Serine/threonine-protein kinase B-raf (Homo sapiens) (UniProt P15056); conditions: at 1 µM
# [8] = system: Serine/threonine-protein kinase B-raf (Homo sapiens), P15056 [V600E]; conditions: at 0.1 µM
# [9] = system: Serine/threonine-protein kinase B-raf (Homo sapiens), P15056 [V600E]; conditions: at 1 µM
# [10] = molecular target: RAF proto-oncogene serine/threonine-protein kinase (Homo sapiens) (UniProt P04049); conditions: at 0.1 µM;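 further: values are mean CRAF kinase inhibition from profiling of the GSK Published Kinase Inhibitor Set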
# Chain of RAF proto-oncogene serine/threonine-protein kinase (Homo sapiens) (P04049 whole entry): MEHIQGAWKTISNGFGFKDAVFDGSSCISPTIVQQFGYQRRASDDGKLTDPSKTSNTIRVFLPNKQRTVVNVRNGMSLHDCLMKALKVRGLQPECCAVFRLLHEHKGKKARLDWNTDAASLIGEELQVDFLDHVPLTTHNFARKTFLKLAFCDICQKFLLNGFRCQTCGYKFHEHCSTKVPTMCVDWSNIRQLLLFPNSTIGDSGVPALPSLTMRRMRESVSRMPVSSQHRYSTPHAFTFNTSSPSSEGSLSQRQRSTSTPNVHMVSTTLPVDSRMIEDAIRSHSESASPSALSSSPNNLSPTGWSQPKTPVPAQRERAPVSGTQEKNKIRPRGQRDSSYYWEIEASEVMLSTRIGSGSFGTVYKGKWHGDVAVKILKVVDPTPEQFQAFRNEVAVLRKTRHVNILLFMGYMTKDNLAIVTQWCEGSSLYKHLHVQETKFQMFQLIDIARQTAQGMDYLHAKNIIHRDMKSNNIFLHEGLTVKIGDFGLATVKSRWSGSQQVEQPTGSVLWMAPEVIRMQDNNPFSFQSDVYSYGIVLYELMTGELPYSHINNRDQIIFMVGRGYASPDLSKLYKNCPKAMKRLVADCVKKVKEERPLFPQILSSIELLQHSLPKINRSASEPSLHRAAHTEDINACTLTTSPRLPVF
# Chain of Serine/threonine-protein kinase B-raf (Homo sapiens), P15056 [V600E] (P15056 whole entry V600E): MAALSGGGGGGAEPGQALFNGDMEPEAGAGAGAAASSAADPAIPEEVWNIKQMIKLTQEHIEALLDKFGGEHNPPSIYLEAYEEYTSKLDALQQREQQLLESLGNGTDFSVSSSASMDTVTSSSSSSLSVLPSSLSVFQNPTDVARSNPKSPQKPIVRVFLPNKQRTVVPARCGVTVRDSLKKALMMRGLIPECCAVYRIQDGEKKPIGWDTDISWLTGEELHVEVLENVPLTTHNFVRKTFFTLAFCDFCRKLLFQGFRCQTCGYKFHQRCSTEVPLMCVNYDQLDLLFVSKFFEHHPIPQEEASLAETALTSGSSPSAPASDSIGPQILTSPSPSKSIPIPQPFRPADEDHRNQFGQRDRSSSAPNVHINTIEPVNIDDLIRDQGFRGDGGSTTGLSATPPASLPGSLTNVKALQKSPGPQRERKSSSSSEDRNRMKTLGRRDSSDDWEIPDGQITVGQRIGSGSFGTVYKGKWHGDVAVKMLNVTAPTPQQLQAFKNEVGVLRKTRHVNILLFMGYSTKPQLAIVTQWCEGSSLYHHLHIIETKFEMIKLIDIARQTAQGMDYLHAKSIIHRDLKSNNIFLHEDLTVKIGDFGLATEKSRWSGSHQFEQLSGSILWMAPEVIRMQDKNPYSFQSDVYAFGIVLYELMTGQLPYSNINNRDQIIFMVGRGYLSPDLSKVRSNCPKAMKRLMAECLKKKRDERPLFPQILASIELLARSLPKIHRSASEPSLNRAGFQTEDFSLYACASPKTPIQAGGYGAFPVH
# Chain of Tyrosine-protein kinase Yes (Homo sapiens) (P07947 2-543 limits assumed): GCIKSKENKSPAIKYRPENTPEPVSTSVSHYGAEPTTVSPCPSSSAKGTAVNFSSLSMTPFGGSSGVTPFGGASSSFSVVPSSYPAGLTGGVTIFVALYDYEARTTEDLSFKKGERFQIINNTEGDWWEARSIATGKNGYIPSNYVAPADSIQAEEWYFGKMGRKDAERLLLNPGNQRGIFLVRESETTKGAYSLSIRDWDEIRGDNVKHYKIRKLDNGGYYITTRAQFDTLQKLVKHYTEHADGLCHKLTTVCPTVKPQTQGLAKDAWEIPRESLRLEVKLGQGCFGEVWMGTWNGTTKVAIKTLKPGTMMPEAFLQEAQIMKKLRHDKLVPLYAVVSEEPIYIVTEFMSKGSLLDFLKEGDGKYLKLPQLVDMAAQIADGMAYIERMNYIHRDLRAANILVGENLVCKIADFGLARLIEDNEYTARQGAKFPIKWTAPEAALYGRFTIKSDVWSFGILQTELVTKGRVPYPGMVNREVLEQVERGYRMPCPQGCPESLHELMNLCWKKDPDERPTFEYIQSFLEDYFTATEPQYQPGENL
# Chain of Serine/threonine-protein kinase B-raf (Homo sapiens) (P15056 whole entry): as the sequence (P15056 whole entry V600E) above, with E600V counted along it
Structure (SMILES),inhibition [1],inhibition [2],inhibition [3],inhibition [4],inhibition [5],inhibition [6],inhibition [7],inhibition [8],inhibition [9],inhibition [10]
CCS(=O)(=O)c1ccc(OC)c(Nc2ncc(-c3cccc(F)c3)o2)c1,26.2%,75.9%,96.3%,1.94%,5.25%,7.42%,10%,4.95%,4.95%,1.22%
FC(F)(F)CNc1nccc(-c2cnn3ncccc23)n1,2.17%,1.28%,1.55%,0.71%,1.8%,4.03%,3.85%,3.08%,2.52%,-1.22%
COc1ccc(Nc2ncc(-c3ccccc3)o2)cc1OC,4.23%,7%,35.7%,1.28%,1.27%,-1.46%,1.35%,0.52%,2.34%,-0.64%
Nc1nonc1-c1nc2cnccc2n1C1CC1,4.53% and 2.7%,-0.59% and 1.1%,1.1% and 2.73%,0.56% and -1.17%,3.98% and -1.48%,5.09% and 3.82%,9.07% and 5.15%,4.37% and 3.69%,8.28% and 5.87%,6.05% and 2.66%
COC(=O)Nc1nc2ccc(Oc3ccc(NC(=O)Nc4cc(C(F)(F)F)ccc4F)cc3)cc2s1,40%,4.21%,11.5%,1.19%,-0.75%,2.35%,22.1%,2.96%,37.3%,8.71%
O=C(O[C@H]1CN[C@H](C#Cc2cc3ncnc(Nc4ccc5c(ccn5Cc5cc(F)ccc5F)c4)c3s2)C1)N1CCOCC1,3.08%,0.85%,8.22%,0.89%,2.72%,6%,6.76%,6.11%,6.31%,1.88%
CC(C)c1ccc(-c2cc(-c3c[nH]nc3-c3ccccn3)ccn2)cc1,2.71%,0.42%,0.34%,1.32%,1.31%,0.6%,3.57%,0%,3.39%,1.14%
CC1=C(C(=O)Nc2ccc3[nH]nc(C)c3c2)C(c2ccc(C(F)(F)F)cc2)CC(=O)N1 (stereo not given),2.61%,2.7%,11.8%,0.65%,2.13%,6.25%,38.8%,5.77%,37.9%,3.79%
COc1cc(N2CCN(C(C)C)CC2)ccc1Nc1nc(Nc2cccc3ncccc23)c2cc[nH]c2n1,-0.92%,-0.19%,1.79%,-0.91%,-0.16%,-0.4%,0.61%,0.32%,1.11%,0.02%
CS(=O)(=O)Nc1ccc(-c2cc(-c3ccccc3)cc(C(N)=O)c2N)cc1,0.42%,0.79%,4.67%,-2.43%,-3.4%,2.34%,3.97%,2.93%,3.58%,-0.86%
NS(=O)(=O)c1cccc(N/C=C2\C(=O)Nc3ccccc32)c1,8.3%,4.04%,9.49%,1.68%,4.58%,6.24%,7.76%,6.39%,7.82%,-0.16%
CC1(C)CC(n2cnc(-c3ccc(F)cc3)c2-c2ccnc(N)n2)CC(C)(C)N1,5.65%,0.2%,7.25%,0.52%,2.37%,1.97%,1.13%,1.52%,0.8%,6.47%
CS(=O)(=O)CCNCc1ccoc1-c1ccc2ncnc(Nc3ccc(OCc4ccccc4)cc3)c2c1,3.68%,4.12%,21.9%,-0.82%,2.26%,1.03%,1.49%,1.75%,1.31%,-1.29%
CC1=C(C(=O)Nc2ccc3[nH]ncc3c2)C(c2ccc(F)cc2)N=C(c2ccc(C(F)(F)F)nc2)N1 (stereo not given),3.3%,1.26%,4.23%,2.61%,1.68%,1.92%,5.6%,1.17%,6.02%,1.11%
COC(=O)Nc1nc2cc(Oc3ccc(NC(=O)Nc4ccccc4)cc3)ccc2[nH]1,4.81%,0.64%,4.69%,0.7%,1.28%,4.74%,4.26%,5.49%,5%,-5.27%
COc1cccc(Nc2nccc(-c3cnn4ncccc34)n2)c1,21.2%,3.57%,20.5%,2.31%,11.7%,5.24%,31.6%,4.52%,30.7%,2.53%

Structure (SMILES),inhibition [1],inhibition [2],inhibition [3],inhibition [4],inhibition [5],inhibition [6],inhibition [7],inhibition [8],inhibition [9],inhibition [10]
CNC(=O)c1sc(-n2cnc3cc(OC)c(OC)cc32)cc1OCc1ccccc1C(F)(F)F,3.54%,3.33%,6.76%,-0.03%,-1.04%,6.42%,6.14%,4.01%,4.66%,1.81%
COc1cc2c(cc1Nc1nc(Nc3cccc(F)c3C(N)=O)c3cc[nH]c3n1)N(C(=O)CN1CCN(C(C)C)CC1)CC2,0.01%,1.54%,1.04%,2.59%,3.22%,2.3%,7.9%,2.2%,4.6%,0.97%
Cc1nnc(-c2cccc(-c3ccc(C(=O)NCC4CC4)cc3)c2)o1,4.17%,5.35%,7.53%,4.93%,7.42%,8.68%,6.82%,7.4%,5.64%,-0.41%
CN(C)CCNC(=O)Nc1ccc(N(C)c2ccnc(Nc3ccc(CS(C)(=O)=O)cc3)n2)cc1,5.87%,0.55%,2.71%,1.7%,1.48%,4.53%,5.12%,5.5%,6.71%,-0.51%
CS(=O)(=O)CCNCc1ccc(-c2ccc3ncnc(Nc4ccc(OCc5cccc(C(F)(F)F)c5)cc4)c3c2)o1,0.73%,0.5%,5.33%,3.18%,0.41%,6.08%,8.69%,4.37%,5.8%,1.96%
CCn1c(-c2nonc2N)nc2cncc(C(=O)NCCNC)c21,5.41%,2.4%,5.52%,0.59%,1.01%,7.93%,7.26%,4.48%,4.42%,2.61%
CN1CCC(n2cnc(-c3ccc(F)cc3)c2-c2ccnc(NCCO)n2)CC1,5.81%,2.55%,8.81%,2.9%,-0.3%,5.28%,8.68%,4.16%,8.41%,-1.57%
CNC(=O)c1ncccc1Nc1nc(Nc2cc3c(cc2OC)CCCN3C(=O)CN(C)C)nc2[nH]ccc12,5.61%,0.73%,-1.63%,-0.5%,2.99%,4.31%,4.44%,5.35%,9.32%,-1.22%
COc1ccccc1-c1cc(/C=C2\C(=O)Nc3ncc(Br)cc32)cc(Br)c1O,3.41%,-0.07%,12.9%,2.43%,6.67%,6.58%,10.5%,7.25%,8.04%,-0.19%
CS(=O)(=O)CCNCc1ccc(-c2ccc3ncnc(Nc4ccc(OCc5ccccc5)cc4)c3c2)o1,4.25%,9.54%,42.1%,0.98%,2.51%,4.6%,6.13%,3.8%,3.33%,-0.67%
Cn1c(-c2nonc2N)nc2cnccc21,0.09%,1.37%,1.42%,3.27%,1.74%,4.15%,3.62%,4.29%,3.98%,2.49%
CN1CCN(Cc2ccc(-c3cc4ncnc(Nc5ccc(OCc6cccc(F)c6)c(Cl)c5)c4s3)o2)CC1,12.4% and 17.4%,14% and 15.7%,58.6% and 60.3%,1.12% and 6.43%,7.67% and 11.7%,4.33% and 8.54%,5.51% and 9.42%,3.61% and 9.64%,4.75% and 9.2%,-0.28% and 16.3%
Cc1ccc(-c2cc3c(NC(=O)C4CC4)ncnc3o2)cc1,47.8%,6%,23.7%,1.07%,3.18%,4.57%,4.6%,4.47%,4.89%,-0.84%
N#Cc1cccc(Nc2ncc(-c3ccccc3)o2)c1,6.8%,2.87%,17.7%,0.3%,1.57%,3.08%,3.51%,3.18%,4.57%,-1.08%
Fc1ccc(Nc2nccc(-c3c(-c4ccc(C(F)(F)F)cc4)nn4ncccc34)n2)cc1F,1.88%,-0.6%,1.12%,2.29%,2.38%,3.42%,6.75%,3.45%,6.03%,4.84%

# Source: ChEMBL document CHEMBL1961873, “Compounds: GSK PKIS; Assays: Nanosyn kinase panel” (2012)
